Screening results (PubChem BioAssay)
SW480 rerep = inducers of DNA re-replication in SW480 colon cancer cells. SW480 DNA re-replication, Hoechst DNA content imaging, 48 h. 1.8% of 340,000 active. Potency, µM (titrated, usually from 46.1 µM), actives largely listed as activators; further: nearly all actives have a fitted effect of over 55% in size
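DNA re-replication was detected as more nuclei of elevated Hoechst intensity after 48 hr exposure to compound (23 nL pinned per well of 250 cells).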
KB-3-1 tox = KB-3-1 parental cell cytotoxicity | KB-3-1 viability, CellTiter-Glo ATP luminescence, 72 h | Potency, µM (series often up to 46.1 µM), actives largely listed as cytotoxic | 1.4% of 400,000 active; further: nearly all actives have a fitted effect of over 60% in size
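72 h, 37 °C compound treatment of KB-3-1 parental cells; CellTiter-Glo added, 10 min, luminescence read. Data corrected against DMSO-only plates and normalized before curve fitting.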
KB-V1 cytotox = kills drug-selected multidrug resistant KB-V1 cells | AID 1347076 | Potency, µM (top dose mostly 46.1 µM), hits mostly cytotoxic | 3.4% of 400,000 active | KB-V1 MDR cells viability, CellTiter-Glo, 72 h; further: nearly all actives have a fitted effect of over 60% in size
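Cytotoxicity toward P-gp-expressing KB-V1 cells was determined as loss of CellTiter-Glo luminescence after 72 h at 37 degrees C. Compounds were tested in quantitative HTS format across a concentration range, with curves fitted to normalized data.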
PINK1 expr mod = modulators of PINK1 expression; 0.2% of 410,000 active; Potency, µM (series often up to 76.6 µM), usual class: activators; AID 624263; PINK1 immunofluorescence, high-content cytometry, 24 h; active means well fitted activation curve with a large enough effect; inconclusive means small, poorly fitted or top-dose-only effect; cell line not stated here; further: nearly all actives have a fitted effect of over 65% in size
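Decision-based qHTS: stable cells, 24 h exposure to five compound concentrations, CCCP as control. Fixed cells stained for PINK1 plus nuclear, mitochondrial and cell markers, cytometer read.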
MCF10A rerep = DNA re-replication induction in MCF 10a cells; Potency, µM (highest dose often 46.1 µM), usual class: activators; MCF 10A DNA re-replication, Hoechst nuclear intensity, 48 h; 2.9% of 350,000 active; AID 624296; further: nearly all actives have a fitted effect of over 50% in size
Numbers stand for hits; n = inactive; u = inconclusive; x = not tested or not shown; ! = not confirmed by another sample. Shown are actives, neighbours in structure and some others; about 6.7% of the full set was active somewhere. Unless noted, the call rests on the fitted dose curve; in most records, active means well fitted curve in the direction sought with a large enough effect; inconclusive means small, poorly fitted or top-dose-only effect, or another doubt; inactive means no such curve, though single readings can be large; an effect the other way counts as inactive or inconclusive.

SMILES	SW480 rerep	KB-3-1 tox	KB-V1 cytotox	PINK1 expr mod	MCF10A rerep
Cc1cc(=O)n(C(C)C(=O)N2CCCc3ccccc32)c2c1c(C)nn2-c1ccccc1 (stereo not drawn)	x	n	n	n	x
CN(c1ccc(C(=O)NC2CCCCC2)cc1)S(=O)(=O)c1ccccc1	n	n	u	n	u
Cc1noc2ncnc(Sc3c(Cl)cccc3Cl)c12	u	u	u	n	4.47µM
COc1ccccc1C1CN(Cc2c(C)nc3sccn23)Cc2ccccc2O1 (stereo not drawn)	x	x	x	n	x
Cc1ccc(Cl)cc1N(CC(=O)Nc1cccc(N(C)S(C)(=O)=O)c1)S(C)(=O)=O	n	n	n	n	n
Cc1cccc(NS(=O)(=O)c2c(C)nc3sccn3c2=O)c1C	x	n	u	n	x
O=C(O)c1cc(N=Nc2c(O)ccc3ccccc23)cc(C(=O)O)c1	n	n	n	n	n
Cc1cc(Cl)ccc1OCC(=O)NCCOc1nc(N2CCCCC2)nc(N2CCOCC2)n1	n	n	4.1µM	n	n
CN(C(=O)COC(=O)CNC(=O)C1CCCCC1)c1ccccc1	20.6µM	n	u	n	n
O=c1c2cn(Cc3ccccc3)c3ccccc3c-2nn1Cc1ccc(F)cc1Cl	n	n	n	n	n
O=C(c1ccccc1)C(CCc1ccccn1)CCc1ccccn1	n	n	n	n	n
O=c1[nH]c(=O)n(C2OC(CO)C(O)C2O)cc1F (stereo not drawn)	1µM	21µM	21µM	n	u
CC1CN(C(=O)Nc2ccc(C(=O)NCc3cccc(F)c3)cc2)c2ccccc2S1 (stereo not drawn)	x	n	n	n	x
CCOC(=O)CN1C(=O)/C(=C/c2c(F)cccc2Cl)Oc2ccccc21	u	u	n	n	21µM
COc1ccccc1N(C(=O)c1ccco1)C(C(=O)NC1CCCC1)c1ccc(N2CCOCC2)cc1 (stereo not drawn)	n	n	n	n	n
COc1ccc2nc3cc(Cl)ccc3c(C#N)c2c1	20.6µM	n	n	n	n
CC(S(=O)(=O)c1ccccc1)S(=O)(=O)c1ccccc1	x	n	n	n	x
Cc1nc(N2CCOCC2)c2oc3ccccc3c2n1	n	n	14.6µM	n	u
CN1CCCC(CN(C)C(=O)c2cnn(-c3nccc(-c4ccccc4C(F)(F)F)n3)c2C2CC2)C1 (stereo not drawn)	x	x	x	n	x
CCNC(=O)C1CCCN(C(=O)c2ccccc2OC(F)(F)F)CC1 (stereo not drawn)	x	n	n	n	x
CC(C)[C@H](NC(=O)C1CCN(S(=O)(=O)c2ccc(F)cc2)CC1)C(=O)NCc1ccco1	n	n	n	n	n
C[C@]12CC[C@@H]3c4ccc(OC(=O)c5ccccc5)cc4CC[C@H]3[C@@H]1CC[C@@H]2O	n	u	21µM	n	30µM!
Cc1ccc2oc(C(=O)NCc3ccccc3)cc(=O)c2c1	n	n	n	n	n
Cc1ccc2[nH]c3ccccc3c(=O)c2c1	u	n	n	n	16µM
CCN(CC)c1ccc(/C=N/NC(=O)c2cccc(S(=O)(=O)Nc3ccccc3OC)c2)cc1	n	n	n	n	16µM
SMILES	SW480 rerep	KB-3-1 tox	KB-V1 cytotox	PINK1 expr mod	MCF10A rerep
CN(C)CCCn1cnc2c(c1=N)C(c1ccccc1)c1ccc3ccccc3c1O2 (stereo not drawn)	n	n	n	n	18µM
CC(C)c1nc2sc3c(=O)[nH]cnc3c2c2c1CCC2	n	n	n	n	n
CC(NNC(=S)N1CCN(c2ccccn2)CC1)c1nccc2ccccc12 (stereo not drawn)	u	u	0.461µM	n	u
Cc1nonc1OCC(C)(COc1nonc1C)NC(=O)c1ccccc1	n	n	18µM	u	n
COc1cccc(CNC(=O)c2c(OC)cc(=O)n3c2CCN(C(=O)C2=C(C)OCCO2)CC3)c1	x	x	x	n	x
Fc1ccccc1COc1cccc(/C=N/n2cnnc2)c1	n	n	13µM	n	n
COC(=O)CC1(C(=O)OC)Oc2ccc(Br)cc2C(=O)N1c1cc(Cl)c(Cl)cc1Cl (stereo not drawn)	u	u	10.3µM	n	n
CCN1C(=O)CSC1=Nc1ccc(C(=O)O)cc1	n	n	n	n	n
COc1cccc(CNC(=O)Cn2c(=O)ccc3cc(S(=O)(=O)N4CCCC4)ccc32)c1	x	n	n	n	x
CC(=O)Nc1ccc(S(=O)(=O)N2CCN=C2SCc2ccc([N+](=O)[O-])cc2)cc1	n	x	x	n	u
Cc1cc(C(=O)Nc2c(C)nn(Cc3c(Cl)cccc3Cl)c2C)no1	n	n	9.2µM	n	n
CC(C)OC(=O)CC(=O)CSc1nc2c(cc1C#N)CCC2	n	n	n	n	u
Cc1nc2cnc(N3CCOCC3)nc2n(Cc2ccc(F)cc2)c1=O	x	x	x	n	x
COc1cc(CN2CCCC(n3cc(C(=O)N4CCCC4)nn3)C2)cc(OC)c1 (stereo not drawn)	x	x	x	n	x
CC(C)c1ccc(NC(=S)NN(c2ccccc2)c2ccccc2)cc1	u	n	20.6µM	n	u
Cc1cccc(CN2CCN(C3CN(C4CCCCC4)S(=O)(=O)C3)CC2)c1 (stereo not drawn)	x	u	n	n	x
COC(=O)c1sccc1NC(=O)c1cc(-c2cccc(C)c2)nc2ccccc12	n	u	n	n	u
COc1ccc(NC(=O)COC(=O)c2cc(OC)c(OC)cc2NC(=O)c2ccco2)cc1OC	10µM	n	n	n	u
CC(C)(C)c1ccc(N=C2SCC(=O)N2Cc2cccs2)cc1	u	n	u	n	23.1µM
O=C(c1ccccc1)N1CCN(c2ccc([N+](=O)[O-])c(NCc3cccnc3)c2)CC1	n	u	2.59µM	n	n
CC(C)c1nc(SCC(=O)Nc2nc3c(s2)CCCC3)c2ccccc2n1	u	n	15µM	x	u
Cc1ccc(Sc2ncnc3onc(C)c23)cc1	u	n	n	n	u
CC(C)(C)c1ccc(-c2conc2N)cc1	u	n	n	n	17.8µM
CC(NC(=O)CCC(=O)NC(C)c1ccccc1)c1ccccc1 (stereo not drawn)	u	n	n	n	n
COc1cccc(C(=O)Nc2nc(-c3ccc(S(=O)(=O)N4CCOCC4)cc3)cs2)c1	n	n	n	n	n
SMILES	SW480 rerep	KB-3-1 tox	KB-V1 cytotox	PINK1 expr mod	MCF10A rerep
Cc1ccc(N(CC(=O)Nc2cc(Cl)ccc2Oc2ccccc2)S(C)(=O)=O)cc1C	n	u	20.6µM	n	n
Cc1cc(N2CCN(C)CC2)nc2ccc(NC(=O)CCC(=O)N3CCN(c4ccc([N+](=O)[O-])cc4)CC3)cc12	u	n	n	n	18µM
COc1ccc(NC(=O)c2cc(C3CCCCN3C(=O)c3cc(C(C)(C)C)nn3C)on2)c(C)c1 (stereo not drawn)	x	n	n	n	x
CCOc1cc2c(cc1O)C(=NO)CC1C2CCC2(C)C(O)CCC12 (stereo not drawn)	u	n	n	n	u
CCOc1ccc(C(=O)Nc2ccc(-c3nc4ccccc4s3)c(C)c2)cc1OCC	x	n	n	n	x
CCSc1ccccc1C(=O)n1nnc2ccccc21	u	u	n	n	16µM
